Screens from PubChem.
HP1b binding inh: blocks HP1-beta chromodomain binding to methylated histone tails; P83916; AlphaScreen HP1-beta / biotin-H3K9me3 peptide binding; Potency, µM (top dose mostly 114 µM), hits mostly inhibitors; 390,000 tested, 0.56% active; also: nearly all actives have a fitted effect of over 70% in size
Target sequence (P83916 whole entry, looked up): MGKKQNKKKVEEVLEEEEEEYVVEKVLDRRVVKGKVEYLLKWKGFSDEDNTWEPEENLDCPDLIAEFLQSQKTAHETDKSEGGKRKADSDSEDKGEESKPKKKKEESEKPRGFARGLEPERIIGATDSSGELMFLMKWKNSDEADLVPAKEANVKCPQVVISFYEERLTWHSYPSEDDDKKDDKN
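AlphaScreen: HP1-beta (50 nM) preformed 30 min with biotin-H3(1-18)K9me3 peptide (50 nM) in PBS pH 7.4, 0.01% Tween-20. Compound added for 30 min at RT, then streptavidin donor/nickel chelate acceptor beads (10 ug/mL) for 30 min.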
CtBP-E1A inh: inhibitors of CtBP/E1A interaction. activity change, % (no concentration beside the values). 340,000 tested, 0.49% active. AlphaScreen GST-E1A/His-CtBP binding, 1536-well; hits give low values. AID 651724; in the data active = activity change below about -65%; inconclusive = mostly about -30% to -63%
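Steps: dispense buffer (Tris pH 8.0, NaCl 300 mM, TCEP 1 mM, BSA, Tween 20); add 5X protein mix (GST-E1A, His-CtBP, 125 nM each); pin 23 nL compound; 2 h at 37 °C, dark; add 5X beads (50 ug/mL); 1 h; read.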
G9a block: inhibitors of human histone lysine methyltransferase G9a. AID 504332. Q96KQ7. G9a H3K9 monomethylation, AlphaScreen, 2 h. 350,000 tested, 8.8% active. Potency, µM (top dose mostly 102 µM), hits mostly inhibitors; also: nearly all actives have a fitted effect of over 75% in size
Target sequence (Q96KQ7 913-1193 limits assumed): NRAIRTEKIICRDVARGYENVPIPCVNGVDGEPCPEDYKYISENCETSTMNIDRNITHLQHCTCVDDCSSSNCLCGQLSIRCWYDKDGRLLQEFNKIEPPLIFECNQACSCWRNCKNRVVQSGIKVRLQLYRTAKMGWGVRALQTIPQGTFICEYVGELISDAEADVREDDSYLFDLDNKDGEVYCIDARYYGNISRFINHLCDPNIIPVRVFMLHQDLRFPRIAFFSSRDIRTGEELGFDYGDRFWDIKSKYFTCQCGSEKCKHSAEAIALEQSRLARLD
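Enzyme 20 nM + cpd, 15 min RT; add b-H3K9 pep 500 nM / SAM 20 uM; 2 h RT; anti-H3K9me1 Ab 0.5 ug/mL + SA donor / anti-rabbit acceptor beads 20 ug/mL each, 10 min; AlphaScreen read.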
JMJD2A Tudor inh: blocks the human JMJD2A Tudor domain | O75164 | AlphaScreen JMJD2A-Tudor / H3K4me3 peptide binding | Potency, µM (series often up to 114 µM), hits mostly inhibitors | 390,000 tested, 4.4% active; also: nearly all actives have a fitted effect of over 50% in size
Six1-Eya2 blk: inhibitors of human Six1/Eya2 interaction; activity change, % (test concentration not listed); Q15475+O00167; 360,000 tested, 0.56% active; AlphaScreen GST-Six1/His-Eya2 binding, biochemical; hits give low values; in the data active = activity change below about -65%; inconclusive = mostly about -30% to -63%
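GST-Six1 + His-Eya2 (5X stock: 250/500 nM); Tris pH 8.0, 300 mM NaCl, 0.05% BSA, 0.02% Tween 20; GSH donor/Ni acceptor beads; 1 h 37 °C dark; AlphaScreen readout.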
BAZ2B block: BAZ2B (human) inhibition. Q9UIF8. AlphaScreen BAZ2B-H3K14Ac peptide displacement. Potency, µM (titrated, usually from 114 µM), usual class: inhibitors. 360,000 tested, 4.4% active; also: nearly all actives have a fitted effect of over 60% in size
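Protein-peptide AlphaScreen: BAZ2B 50 nM, b-H3K14Ac 50 nM, 1x PBS pH 7.4 + 0.01% Tween-20. Preincubation 30 min RT; cpd 30 min RT (top 110 uM); beads 20 min RT, light-protected.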
Hits are given with their value; . = inactive; ? = inconclusive; / = no result given; ! = not confirmed by another sample; [ ] = another dose, or the depositor's remark. Rows were chosen to be rich in hits. Some 10% of all compounds tested hit in one or more screens of this group. Unless noted, calls follow the shape of the dose curve; as a rule, active = well fitted inhibition curve with a large enough effect; inconclusive = small, poorly fitted or top-dose-only effect; inactive = no such curve, though single readings can be large or run the other way.

SMILES | HP1b binding inh | CtBP-E1A inh | G9a block | JMJD2A Tudor inh | Six1-Eya2 blk | BAZ2B block
COCCN(Cc1ccccc1)C(=S)Nc1ccc(Cl)cc1 | . | / | . | . | . | .
CCOC(=O)Sc1nc2ncncc2[nH]1 | ? | ? | / | 3.5µM | . | /
Cc1ccc(S(=O)(=O)N2CCOCC2)cc1NC(=O)CNCC1CCCCC1 | . | . | 10µM | 4µM | . | /
Cc1ccc2nc(Cl)c3cc(C(=O)NCCCN4CCCC4)sc3c2c1 | . | . | 50µM | . | . | .
Cc1ccc2c(NC(=O)c3ccc(Br)o3)cccc2n1 | . | . | / | . | . | .
NC(=O)N1N=C2/C(=C/c3ccccc3)CCCC2C1c1ccccc1 (centres undefined) | . | . | . | . | . | .
COc1ccc(NC(=O)COC(=O)[C@@H](NC(=O)c2c(F)cccc2F)C(C)C)cc1 | . | / | . | . | . | .
CN(CCO)c1ccc2c(c1)OC[C@@H](Cc1ccccc1)NS2(=O)=O | / | . | / | / | . | /
COP(=O)(OC)c1ccc(NCc2cc(O)ccc2O)cc1 | ? | . | / | 3.5µM | . | /
CC(=O)N1CCN(c2csc3ccc(Br)cc3c2=O)CC1 | . | / | . | . | / | .
CC(/C=C/c1ccco1)=N\NC(=O)COc1ccc(C)c(C)c1 | . | . | 40µM | . | . | ?
CC(=O)Nc1ccc(S(=O)(=O)NNC(=S)NCC2CCCO2)cc1 (centres undefined) | . | . | 32µM | ? | . | .
CCOC(=O)c1ccc(COC(=O)c2ccc3c(c2)-c2ccccc2C3=O)cc1 | . | . | . | . | . | .
COC(F)(F)C(Cl)Cl | / | / | .[12.7 µM] | / | / | /
O=C(/C=C/c1ccco1)NCC1OCCc2ccccc21 (centres undefined) | 32µM | . | .[12.7 µM] | 50µM | ? | 45µM
CCN(CC(=O)NCC1CCCO1)S(=O)(=O)c1ccc2ccccc2c1 (centres undefined) | . | . | / | . | . | .
COc1cc2c(cc1OC)C(C)N(C(=O)Cn1ncc3c1-c1ccccc1OC3)CC2 (centres undefined) | . | . | 79.4µM | . | . | .
CC(Sc1nnc(-c2cccs2)n1N)C(=O)NCC1CCCO1 (centres undefined) | . | . | 50µM | . | . | .
Cc1ccc2nc(Cl)c3cc(C(=O)N(CCN(C)C)Cc4ccco4)sc3c2c1 | ? | . | 50µM | 45µM | . | /
Cc1ccc(Cl)cc1-n1ncc2c(N3CCN(Cc4ccccc4)CC3)ncnc21 | . | / | . | . | / | .
O=C(Oc1ccc(C(=S)N2CCOCC2)cc1)c1cc([N+](=O)[O-])cc([N+](=O)[O-])c1 | . | . | 35.5µM | . | . | .
CN(C1=C(NC(=O)c2ccccc2)C(=O)c2ccccc2C1=O)C1CCS(=O)(=O)C1 (centres undefined) | . | . | ? | ? | . | 50µM
COc1cc(C(=S)N(C)C)ccc1O | ? | . | 6.3µM | .[11.4 µM] | . | .
O=C(c1[nH]c(C(F)(F)F)nc1-c1ccccc1)N1CCN(c2ncccn2)CC1 | / | . | / | / | . | /
O=C(CCC1COc2ccccc2O1)Nc1ncccc1O (centres undefined) | . | . | . | 50µM | ? | ?
SMILES | HP1b binding inh | CtBP-E1A inh | G9a block | JMJD2A Tudor inh | Six1-Eya2 blk | BAZ2B block
O=c1cc(O)c2sc(Nc3ccc(F)c(Cl)c3)nc2[nH]1 | . | . | 28µM | . | . | .
Oc1ccc(C2CNCCc3c2cc(O)c(O)c3Cl)cc1 (centres undefined) | . | . | 5.3µM! | 35µM! | . | .
CCOc1ccc(C(C(=O)NC2CCCC2)N(CCCO)C(=O)c2ccc(-c3ccccc3)[nH]2)cc1 (centres undefined) | . | / | 50µM | ? | . | ?
CCOC(=O)c1cc(S(=O)(=O)NCc2ccc(OC)cc2)[nH]n1 | . | / | 13µM | ? | / | ?
CN1CCC2(CC1)N=C(c1ccc(F)cc1)C(=S)N2C(=O)c1ccc(C(C)(C)C)cc1 | 32µM | . | 10µM | 32µM | . | 35µM
C=CCN(C(=O)Cc1cccs1)c1nc(-c2ccc(S(C)(=O)=O)cc2)cs1 | . | . | 71µM | . | . | .
O=S(=O)(NCc1ccccn1)c1cc(OCC(F)(F)F)ccc1OCC(F)(F)F | . | . | ? | . | . | .
O=C(NCCO)c1ccc2[nH]c3c(c2c1)CCCC3 | . | . | ? | . | . | .
CCOC(=O)c1cccc(NC(=O)c2cnc3sc(N4CCOCC4)nn3c2=O)c1 | . | / | . | . | / | .
C=CC(=O)N1C/C(=C/c2ccc(F)cc2)C(=O)/C(=C\c2ccc(F)cc2)C1 | ? | . | / | 18µM | ? | /
CCN1CCN(c2cc(C)c3cc(NC(=O)/C=C/c4cccc(Cl)c4)ccc3n2)CC1 | . | / | 11µM | 32µM | / | ?
COc1ccccc1N1CCN(C(=S)Nc2ccc3nc(N4CCOCC4)cc(C)c3c2)CC1 | ? | . | 56µM | ? | . | /
Cc1cccc(CN(C(=S)Nc2c(C)cccc2C)c2cccnc2)c1 | . | . | ? | . | . | 79µM
CC(C)(C)n1nnnc1C(c1cccnc1)N1CCN(c2cccc(C(F)(F)F)c2)CC1 (centres undefined) | . | . | ? | . | . | ?
C#CCOCCOCCOCCNc1nc(N2CCN(C(=O)CCCCCCCCCCNC(=O)[C@H](CCCCN)n3cc(C[C@@H](C)CC)nn3)CC2)nc(N2CCN(C(=O)CCCCCCCCCCNC(=O)[C@H](CCCN=C(N)N)n3cc(C[C@@H](C)CC)nn3)CC2)n1 | 50µM | . | .[2.33 µM] | 35µM | . | 50µM
COc1ccc(NCC(=O)N/N=C/C2CCCCC2)cc1 | . | . | . | . | . | .
CCN(CC)c1ccc(NC(=O)CNCc2ccccc2Cl)c(C)c1 | 25µM | ? | 35µM | 10µM | ? | 18µM
Nc1cccc2[nH]c(C(F)(F)F)nc12 | ? | . | 28µM | ? | . | 56µM
CC(C)(C)C(=O)NCc1ccc(C(=O)CN2C(=O)NC3(CCCC3)C2=O)s1 | . | . | . | . | . | .
COc1cc(Br)cc(CN2CCN(c3ncccn3)CC2)c1O | . | . | ? | . | . | .
COCCCNC(=O)c1cc(S(=O)(=O)N2CCOCC2)ccc1SCc1cccc(OC)c1OC | . | . | 32µM | . | . | .
CCO[C@H]1OC(C(=O)O)=C[C@@H](c2ccccc2)[C@@H]1CCCO | . | . | / | . | . | /
Nc1nnc(SCc2ccc(F)cc2)s1 | . | . | . | . | . | .
CSCCC(NC(=O)c1ccccc1Cl)C(=O)Nc1cccc(S(=O)(=O)N2CCCC2)c1 (centres undefined) | . | . | 45µM | . | . | .
C#CCOCCOCCOCCNc1nc(N2CCN(C(=O)[C@H]([C@@H](C)O)n3cc(CCCCN)nn3)CC2)nc(N2CCN(C(=O)[C@H]([C@@H](C)CC)n3cc(CCCCN)nn3)CC2)n1 | . | / | .[2.33 µM] | . | . | .
O=S(=O)(c1ccccc1)N1CCC2(CCN(c3ncccn3)CC2)CC1 | / | / | .[12.7 µM] | / | / | /
